PubChem BioAssay AID1240 (Sanford-Burnham Center for Chemical Genomics, 2008)
Out of some 50,000 compounds screened, about 800 (1.6%) showed an effect of 50% or more. The sample holds strong results, similar compounds and a random draw of the others, so the mix is not that of the screen.

Target: Bcl-2-like protein 10 (Homo sapiens) (UniProt Q9HD36)
Assay: Phenotype converters, Bcl-B/TR3 peptide binding displacement, primary biochemical FP (AID 1240);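 also: 0% = Bcl-B with tracer peptide and DMSO and 100% = tracer peptide lacking Bcl-B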
Settings: GST-Bcl-B / FITC-TR3 peptide fluorescence polarization; stronger effect = higher value; compound at 3.75 mg/L

Chain of Bcl-2-like protein 10 (Homo sapiens) (Q9HD36 whole entry, looked up): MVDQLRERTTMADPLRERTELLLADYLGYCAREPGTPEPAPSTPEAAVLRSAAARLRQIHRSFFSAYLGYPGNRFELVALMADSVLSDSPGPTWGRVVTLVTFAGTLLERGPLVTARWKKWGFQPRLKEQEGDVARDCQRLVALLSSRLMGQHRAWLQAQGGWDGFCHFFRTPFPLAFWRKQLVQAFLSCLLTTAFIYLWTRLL

Structure (SMILES)	displacement [%]
Cc1ccc(S(=O)(=O)Oc2ccc(/C=C3\SC(N)=NC3=O)cc2Br)cc1	1.8
COc1cccc(/C=N/NC(=O)c2cccc(N3CCCC3=O)c2)c1	-3.5
CC(C)(C)C1CCc2c(sc(NC(=O)c3ccccc3)c2C(N)=O)C1 (stereo unspecified)	37
Cn1c(/C=C/c2ccc([N+](=O)[O-])cc2)nc2ccccc2c1=O	2.9
Cc1cccn2c(=O)c(/C=N/NC(=O)c3ccccc3O)c(N3CCCCC3)nc12	130
Cc1ccccc1NC(=O)c1c(N)sc2c1CCCC2	12.7
O=C(CSc1n[nH]c(=O)[nH]c1=O)c1ccc(Cl)cc1	-6.1
O=C1C2CCCCC2C(=O)N1CC(=O)N1c2ccccc2Sc2ccc(C(F)(F)F)cc21 (stereo unspecified)	-14.3
CC(C)C1=NN2C(=N)/C(=C/c3ccc(Sc4ccc(Cl)cc4)o3)C(=O)N=C2S1	-18.4
COc1ccc(N2C(=O)NC(=O)/C(=C\c3ccc(-c4ccccc4C(=O)O)o3)C2=O)cc1	-88.8
O=C1c2ccccc2NC(c2ccc(-c3ccccc3[N+](=O)[O-])o2)N1c1ccccc1 (stereo unspecified)	16.8
C/C=C/COC(=O)C1=C(C)NC(=O)NC1c1cc(Cl)c(O)c(OC)c1 (stereo unspecified)	8.4
CCOC(=O)NC12CC3CC(C1)CC(C(F)(F)F)(C3)C2	3.2
CCCC1=NN2C(=N)/C(=C/c3ccccc3C)C(=O)N=C2S1	32.9
OC(COCc1ccc2c(c1)OCO2)CN1CCC(Cc2ccccc2)CC1 (stereo unspecified)	0.1
CC(C)(C)c1ccc(C2/C(=C(\O)c3ccc(F)cc3)C(=O)C(=O)N2c2nncs2)cc1 (stereo unspecified)	11.3
Cc1ccc(CNC(=O)C(=O)NC(C)C)cc1	4.4
CCOC(=O)C1=C(C)N=c2s/c(=C\c3ccccc3OC)c(=O)n2C1c1ccc(C)cc1 (stereo unspecified)	-2.8
Cc1cc(/C=C2\C(=O)NC(=S)N(c3cccc(Cl)c3Cl)C2=O)c(C)n1C	0.8
COc1cc(/C=C2\C=C(c3ccc(Cl)cc3)OC2=O)c([N+](=O)[O-])cc1OC	-11.8
COc1ccc(C2C(C(=O)OC(C)C)=C(C)N=c3s/c(=C/c4c[nH]c5ccccc45)c(=O)n32)cc1 (stereo unspecified)	99.1
O=C(CSc1nc(-c2ccccc2)c(-c2ccccc2)o1)Nc1ccccc1	-4.2

Structure (SMILES)	displacement [%]
O=C(c1ccc2nc3c4ccccc4c4ccccc4c3nc2c1)N1CCOCC1	18.3
Cc1cc(OCCN2CCCC2)ccc1Cl	-2.8
COc1ccc(C)cc1NC(=O)c1cccnc1	20.4
COCCOC(=O)c1c(C)oc2ccc(OCc3c(F)cccc3Cl)cc12	6.9
CCOc1cc(/C=C2/SC(=S)N(C)C2=O)ccc1OC(=O)c1ccc(C)cc1	62.3
C=CCN1C(=O)/C(=C\c2cn(CCOc3cccc(OC)c3)c3ccccc23)SC1=S	91.7
O=C(NC(=S)Nc1ccccc1)c1ccccc1	4.7
O=C(NC(=S)Nc1ccc2c(c1)-c1ccccc1C2)c1ccccc1	51.9
O=C1NC(=O)N(c2ccc(Cl)cc2)C(=O)/C1=C\c1ccc(-c2ccc([N+](=O)[O-])cc2)o1	105
Cc1ccc(CN2CCN(/N=C/c3ccc(C(=O)O)cc3)CC2)cc1	16.4
Cc1c(-c2ccc(Cl)cc2)nc2ccccc2c1C(=O)Nc1ccc(F)cc1F	-9.1
O=C(NCc1ccccc1)C(O)(c1ccc(F)cc1)c1ccc(F)cc1	-12.1
O=C1ON=C(c2ccccc2)/C1=C/c1ccc(Br)s1	70.8
CC(C)CC(NC(=O)c1ccco1)C(=O)O (stereo unspecified)	9.5
COc1ccc(C2=C/C(=C/c3cccs3)C(=O)O2)cc1	7.8
O=C(CSc1ncn[nH]1)c1ccc(Br)cc1	8.5
COc1cc(C=C2C(=O)NC(=O)NC2=O)ccc1OCc1c(C)no[n+]1[O-]	-3.9
COc1ccc(/C=C2\SC(N3CCCCCC3)=NC2=O)cc1OC	-1.9
N#C/C(=N\Nc1ccccc1)c1nc(-c2ccc(F)cc2)cs1	127
COc1ccc(C2CC(=O)C3=C(C2)Nc2ccccc2NC3c2cc(C)ccc2C)cc1 (stereo unspecified)	-3.7
O=C(O)CCCCCN1C(=O)C(=O)/C(=C(/O)c2ccccc2)C1c1ccc([N+](=O)[O-])cc1 (stereo unspecified)	-3.9
Cc1ccccc1C(=O)Nc1cccc(NC(=O)c2ccc(-c3ccc(Br)cc3)o2)c1	21.4

Structure (SMILES)	displacement [%]
O=c1/c(=C/c2cccs2)sc2nc3ccccc3n12	7.2
O=C1C(=O)N(c2ccccc2Br)C(=O)N1c1cccc(Cl)c1	5.7
COc1ccc(N2C(=O)/C(=C\c3cc(OC)ccc3OC)SC2=S)cc1	28.3
Clc1ccccc1-c1nnc(-c2ccc(-c3ccccc3)cc2)o1	5.2
C=CCN1C(=O)/C(=C\c2ccc(C(=O)OC)cc2)C(C(=O)OC)=C1C	-14.5
CN1CCN(Cc2c(O)ccc3cc(-c4nc5ccccc5s4)c(=O)oc23)CC1	121
Cc1ccc(C(=O)/C=C/c2ccc(-c3ccc(Cl)cc3)o2)cc1	17.9
CCN1C(=O)/C(=C\c2ccc(OCc3ccccc3Cl)cc2)SC1=S	15.9
COc1cccc(-c2csc(/C(C#N)=C/c3ccc(C)o3)n2)c1	-113
COC(=O)C1=C(C)N(c2ccccc2F)C(=O)/C1=C\c1ccc(F)cc1	2.3
Cc1ccc(-c2nc(N/N=C/c3cccc(F)c3)c3ccccc3n2)cc1	5
CCN(CC)S(=O)(=O)c1ccc(NC(=O)c2ccco2)cc1	-5.1
CCOc1cc(/C=C(\C#N)c2nc3ccccc3s2)ccc1O	0
CCN1C(=O)/C(=C\c2ccc(C)cc2)C(C(=O)OC)=C1C	86.2
CC(=O)Nc1ccc(/C=C(/C#N)C(=O)N/N=C/c2ccc(NC(C)=O)cc2)cc1	110
O=C(Nc1cc(Br)cc2cccnc12)c1ccc(Cl)cc1	-7.2
O=C1S/C(=C/c2ccc(-c3ccc([N+](=O)[O-])cc3Cl)o2)C(=O)N1c1ccccc1	47.4
Cc1ccc(NC(=O)CN(c2ccc(Oc3ccccc3)cc2)S(C)(=O)=O)cc1	5.1
COc1ccc(-c2csc(/C(C#N)=C\c3ccc(C)s3)n2)cc1	115
O=C(COc1ccccc1Cl)NNC(=O)c1ccccn1	-13
O=S(=O)(c1cccc2ccccc12)n1cnc2ccccc21	6.3
O=C(O)CCCCCN1C(=O)C(O)=C(C(=O)/C=C/c2ccccc2)C1c1ccccc1F (stereo unspecified)	1.5

Structure (SMILES)	displacement [%]
CN1C(=O)/C(=C\c2cn(CCOc3ccc(Br)cc3)c3ccccc23)SC1=S	3.5
O=C(COc1ccc(Cl)cc1)N/N=C/c1ccc(I)o1	-6
Cc1cc(C)c2nc3s/c(=C\c4ccc(-c5cc([N+](=O)[O-])c(C)cc5C)o4)c(=O)n3c2c1	-20.8
O=C(O)c1cccc(N(CCO)CCO)c1	6
O=C(COc1ccccc1[N+](=O)[O-])Nc1ccc(-c2nc3ccccc3o2)cc1	-1.3
CC(=O)NC1=NC(=O)/C(=C\c2ccc(-c3ccc(Cl)c(C(=O)O)c3)o2)S1	-115
CCOc1ccc(N2C(=O)S/C(=C\c3ccco3)C2=O)cc1	92.2
Cc1cccc(NC(=O)/C(C#N)=C/c2cn(CC(=O)Nc3ccccc3)c3ccccc23)c1C	-60.5
O=C1NC(=O)N(c2ccc(Cl)cc2)C(=O)/C1=C/c1ccc(-c2ccc(Cl)c(C(=O)O)c2)o1	72.5
O=C(Nc1ccc(NC(=O)c2cccc(Br)c2)cc1)c1ccccc1	0
CCN1C(=O)/C(=C\c2ccc(Br)cc2)SC1=S	7.1
COc1ccc(NC(=O)c2ccc(S(=O)(=O)N3CCOCC3)cc2)c2ccccc12	-8.9
C/C(=N\NC(=O)c1cc2ccccc2cc1O)c1ccco1	10
NC(=O)c1cccc(N=Cc2c(O)ccc3ccccc23)c1	-0.3
CN(C)c1ccc(/C=N/NC(=O)c2ccc(CN3CCOCC3)cc2)cc1Br	6.3
Cc1cc(-c2ccc(C=C3C(=O)NC(=S)NC3=O)o2)c([N+](=O)[O-])cc1C	26.1
COc1ccccc1NC(=O)c1ccc(Oc2ccc(C(=O)Nc3ccccc3OC)cc2)cc1	-1.8
O=C(CN1C(=O)CCC1=O)NCCc1ccccc1	-5.5
CNC(=O)c1cc2cc(OC)ccc2n1CCN(C)C	-11.4
CCN1C(=O)c2cccc3c(NC(=O)c4ccc(S(=O)(=O)N5CCCCCC5)cc4)ccc1c23	88.2
CCN(CC)CCC(=O)c1ccc2c(c1)OCO2	-5.3
COc1cccc2c1NC(c1ccc(Cl)cc1)C1CC=CC21 (stereo unspecified)	9.1

Structure (SMILES)	displacement [%]
COc1ccccc1C=C1C(=O)c2ccccc2C1=O	11.5
COc1cc([N+](=O)[O-])ccc1-c1ccc(/C=C2\C(=O)N(c3ccc(S(N)(=O)=O)cc3)N=C2C)o1	5.3
COc1cc(/C=C2/SC(=S)N(C)C2=O)cc(Br)c1OCCOc1ccccc1C	-2
O=C1N/C(=N\N=C\c2ccccc2F)SC1Cc1ccccc1[N+](=O)[O-] (stereo unspecified)	7.3
COc1cc(C(=O)N2CCN(Cc3cccc(Oc4ccccc4)c3)CC2)cc(OC)c1OC	132
COc1c(Cl)ccc(Cl)c1C(=O)NCCc1ccccc1	-18.4
O=C1/C(=C/c2ccco2)SC(=S)N1c1ccc(F)cc1	7.9
COc1ccc(OC)c(/C=C2/SC(=S)N(CNc3cccc(Cl)c3)C2=O)c1	57
CCOC(=O)c1nc(NC(=O)/C=C/c2ccco2)sc1C	73.7
CC(=O)NC1=NC(=O)/C(=C/c2ccc(C)cc2)S1	118
O=c1/c(=C/c2ccc(-c3ccc(Cl)cc3)o2)sc2nc3ccccc3n12	10.9
CCOC(=O)C1=C(C)N=c2s/c(=C\c3ccc(I)cc3)c(=O)n2C1c1ccc(OC)c(OC)c1 (stereo unspecified)	111
COc1ccc(C(=O)/C=C/Nc2ccccc2F)cc1	5.6
Cn1nnnc1SCc1ccc(F)cc1	-4
O=C(c1ccc(N2CCN(C(=O)c3ccc(F)cc3F)CC2)cc1)c1cccc(F)c1	72.1
Cc1ccc(N2CC(C(=O)Nc3ccccc3Br)CC2=O)cc1 (stereo unspecified)	11.9
COc1cccc(/C=C2\N=C(c3cccs3)OC2=O)c1OC	59.5
COc1ccc(-c2cc(-c3ccc(Cl)cc3)c(C#N)c(N)n2)cc1	6.4
